The list is not random: actives were taken first. Their share in the collection is about 8.9%.
KB-V1 cytotox: qHTS assay for MDR1-selective chemotherapeutics: Primary screen using the drug-selected MDR subline cells KB-V1. KB-V1 MDR cells viability, CellTiter-Glo, 72 h. Potency, µM (series often up to 46.1 µM), actives largely listed as cytotoxic. 400,000 compounds, 3.4% hits. AID 1347076, 2019; further: potency means the concentration at half of the fitted maximal effect; on the % scale 0 is the no-effect control and ±100 the full control effect; nearly all actives have a fitted effect of over 60% in size
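Readout: CellTiter-Glo luminescence, 10 min after addition. Cells: KB-V1 MDR subline, 72 h at 37 degrees C with compound. Analysis: corrected, normalized data fitted to concentration-effect curves.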
SW480 rerep: A quantitative high throughput screen for small molecules that induce DNA re-replication in SW480 colon adenocarcinoma cells; 340,000 compounds, 1.8% hits; SW480 DNA re-replication, Hoechst DNA content imaging, 48 h; Potency, µM (highest dose often 46.1 µM), without a hit: at the highest dose re-replication activation, usual class: activators; further: potency means the concentration at half of the fitted maximal effect; % of control where 0% means no effect; nearly all actives have a fitted effect of over 55% in size
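DNA re-replication was detected as more nuclei of elevated Hoechst intensity after 48 hr exposure to compound (23 nL pinned per well of 250 cells).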
D3 antag: qHTS of D3 Dopamine Receptor Antagonist: qHTS; AID 652054, 2013; D3R cells, DiscoveRx beta-arrestin luminescence, antagonist mode; active compounds read low; max response, negative = inhibition, %; 360,000 compounds, 2.5% hits; D(3) dopamine receptor (Homo sapiens), P35462; in the data active means max response below about -50%; inconclusive means no clear call, values can overlap the other calls; further: on the % scale 0 is the no-effect control and ±100 the full control effect
Target sequence (P35462 whole entry, looked up): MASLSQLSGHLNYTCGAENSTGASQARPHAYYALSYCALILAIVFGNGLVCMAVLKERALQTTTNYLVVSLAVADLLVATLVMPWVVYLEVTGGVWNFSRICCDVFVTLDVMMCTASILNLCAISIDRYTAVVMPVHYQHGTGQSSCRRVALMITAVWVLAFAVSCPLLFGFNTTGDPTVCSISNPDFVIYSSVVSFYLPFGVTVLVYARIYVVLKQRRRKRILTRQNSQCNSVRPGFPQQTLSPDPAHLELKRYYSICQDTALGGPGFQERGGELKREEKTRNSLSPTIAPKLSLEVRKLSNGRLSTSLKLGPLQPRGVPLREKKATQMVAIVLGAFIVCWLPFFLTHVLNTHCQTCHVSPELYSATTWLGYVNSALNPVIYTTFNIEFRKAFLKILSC
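Cells expressing the human receptor were seeded at 1500 cells/well, incubated overnight at 37 degrees C in 5% CO2, then exposed to library compounds with dopamine controls for 90 minutes at 37 degrees C before luminescent detection.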
D3 ag: qHTS of D3 Dopamine Receptor Agonist: qHTS; D3R DiscoveRx beta-arrestin cells, luminescence, 90 min; AID 652048, 2013; 410,000 compounds, 0.58% hits; max activation, %; D(3) dopamine receptor (Homo sapiens), P35462; in the data active means max activation above about 30%; further: 0% is about no effect
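Agonist mode: compounds and dopamine controls were applied to plated cells for 90 min at 37 degrees C after an overnight attachment at 1500 cells/well. Luminescent read-out followed 30 - 60 minutes at room temperature with DiscoveRx detection reagent.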
MCF10A rerep: A quantitative high throughput screen for small molecules that induce DNA re-replication in MCF 10a normal breast cells; AID 624296, 2012; MCF 10A DNA re-replication, Hoechst nuclear intensity, 48 h; 350,000 compounds, 2.9% hits; Potency, µM (series often up to 46.1 µM), for inactives: at the highest dose activity, positive = re-replication, actives largely listed as activators; further: potency means the concentration at half of the fitted maximal effect; % of control where 0% means no effect; nearly all actives have a fitted effect of over 50% in size
KB-3-1 tox: qHTS assay for MDR1-selective chemotherapeutics: Primary screen using the parental adenocarcinoma cell KB-3-1 | KB-3-1 viability, CellTiter-Glo ATP luminescence, 72 h | AID 1347075, 2019 | 400,000 compounds, 1.4% hits | Potency, µM (highest dose often 46.1 µM), most hits filed as cytotoxic; further: potency means the concentration at half of the fitted maximal effect; on the % scale 0 is the no-effect control and ±100 the full control effect; nearly all actives have a fitted effect of over 60% in size
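KB-3-1 parental drug-naive adenocarcinoma cells in DMEM/10% FBS, incubated 72 h at 37 C with pin-transferred compounds across a concentration series. Viability by CellTiter-Glo luminescence; concentration-response curves fitted after normalization.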
* hit, by the source's call; i = inactive; u = inconclusive; x = not tested or not shown; [ ] = dose if it differs, or a comment. Unless noted, the call rests on the fitted dose curve; in most records, active means well fitted curve in the direction sought with a large enough effect; inconclusive means small, poorly fitted or top-dose-only effect, or another doubt; inactive means no such curve, though single readings can be large; an effect the other way counts as inactive or inconclusive.

SMILES	KB-V1 cytotox	SW480 rerep	D3 antag	D3 ag	MCF10A rerep	KB-3-1 tox
CCCCCCC(=O)N(O)C1CC(=O)N(c2ccc(C)cc2)C1=O (centres undefined)	i	u	-2.2	-5.1	u	i
N#C/C(=N\Nc1ccccc1Cl)C(=O)c1ccccc1	u	-2.4%	1.2	3.0	13.9%	14.6µM*
CCN(CC)CCNC(=S)Nc1ccc2nc(N3CCN(C)CC3)cc(C)c2c1	i	u	0.8	-3.9	u	i
CCc1ccc(-c2nc(CN3CCC(C(=O)NCc4ccco4)CC3)c(C)o2)cc1	9.2µM*	13.1%	12.8	1.1	u	u
Nc1nc(Cl)nc(N(c2ccccc2)c2ccccc2)n1	i	-5.2%	-2.9	-1.9	13.3%	i
COc1ccc(CCn2c(=N)c(C(=O)N3CCN(C)CC3)cc3c(=O)n4ccccc4nc32)cc1	i	23.1µM*	-19.2	-3.4	9.2µM*	i
CCn1c(SCC(=O)N(C(C)C)C(C)C)nnc1-c1cc2ccccc2cc1O	3.66µM*	-15.0%	-13.3	-5.4	2.9%	u
O=C(CN1CCN(c2ccccc2O)CC1)Nc1ccc2c(c1)CCC2	i	10.9%	-71.5*	-12.0	25.4%	i
COc1cc(N)c(NC(=O)/C=C/c2nc3cc(OC)c(OC)cc3[nH]2)cc1OC	i	x	x	x	x	i
COc1ccc(CC(=O)Nc2cccc(S(=O)(=O)N3CCCCCC3)c2)cc1OC	1.84µM*	4.6%	22.4	4.6	-1.9%	2.91µM*
C#CC(=O)N(c1ccc(OC)cc1OC)C(C(=O)NC1CCCC1)c1cccs1 (centres undefined)	i	u	-50.7*	-6.6	u	i
Cc1cccc(S(=O)(=O)c2cn(Cc3ccc(F)cc3)c3cc(N4CCCCC4)c(F)cc3c2=O)c1	x	x	x	-2.1	x	x
COC(=O)c1sc(NC(=O)c2ccco2)c(C#N)c1C	i	u	0.0	6.5	0.1%	i
CC(=O)Nc1ccccc1-c1nc2ccccc2n(C(C)C(=O)Nc2cc(Cl)ccc2C)c1=O (centres undefined)	i	x	x	-13.7	x	i
O=c1[nH]c(NCc2ccco2)nnc1Cc1ccccc1Cl	u	7.31µM*	-15.2	-9.0	u	5.8µM*
Cn1c(=O)c(C(=O)COC(=O)c2cc(-c3ccco3)nc3ccccc23)c(N)n(CC2CC2)c1=O	x	16.4µM*	x	x	7.7%	x
COc1ccccc1OCCNC1CCCC1	i	-2.2%	-76.3*	-6.5	0.2%	i
Clc1ccc(Cn2c(-c3cccnc3Cl)nc3ccccc32)c(Cl)c1	23.1µM*	3.6%	-5.6	3.8	16.4µM*	u
Cc1cccc(OCC(=O)Nc2ccc(-c3nc4cc(C)ccc4o3)c(O)c2)c1	i	x	x	-0.4	x	i
Nc1ccccc1/C=C/c1ccnc2ccccc12	i	x	x	x	x	u
Cc1oc(-c2ccc(Cl)cc2)nc1CSCC(=O)NCCCN1CCOCC1	16.4µM*	3.1%	-15.6	-5.4	u	i
COc1cc(-c2nnc(-c3cc(OC)c(OC)c(OC)c3)o2)cc(OC)c1OC	i	-7.0%	82.3	17.3	1.1%	u
CC(=O)c1cccc(Nc2ncnc3c2cnn3C)c1	x	x	x	-17.5	x	x
COc1ccc(N2CCN(C(=O)CSc3nc4nc(C)cc(C)n4n3)CC2)cc1	20.6µM*	-5.1%	10.0	-6.1	-4.3%	i
O=c1cc(N2CCCCC2)c(-c2ccccc2)n[nH]1	i	-2.5%	14.4	9.5	0.9%	i
SMILES	KB-V1 cytotox	SW480 rerep	D3 antag	D3 ag	MCF10A rerep	KB-3-1 tox
Cc1nc2c(-c3ccc(F)cc3)c(C)[nH]n2c(=O)c1Cl	i	7.31µM*	9.6	3.1	12.5%	10.3µM*
COc1cc(C(=O)/C=C/c2cccnc2)c([N+](=O)[O-])cc1OC	i	4.9%	-73.4*	0.0	23.1µM*	u
S=C1NC(c2ccccc2)=CC(c2ccccc2)N1 (centres undefined)	i	-2.9%	-15.0	-13.0	u	i
COc1ccccc1NC(=O)CN1CCCN(S(=O)(=O)c2ccc(Br)cc2)CC1	i	x	x	-7.3	x	u
CC(CCc1ccccc1)N1CCN(Cc2ccccc2)CC1 (centres undefined)	i	-6.2%	-87.1*	-11.7	u	i
CC(=O)c1ccc[n+](CC(=O)c2ccc(F)cc2)c1	i	x	x	x	x	i
N=c1c(C(=O)NCC2CCCO2)cc2c(=O)n3ccccc3nc2n1Cc1ccc(Cl)cc1 (centres undefined)	i	0.581µM*	-2.7	-5.3	u	u
COc1ccc(CC(=O)Nc2nn(C)c3nc4c(C)cccc4cc23)cc1	i	u	1.8	9.6	3.26µM*	i
Nc1nc(O)c(N=Nc2ccc(S(N)(=O)=O)cc2)c(=O)[nH]1	u	-5.1%	-15.1	6.4	-0.8%	i
O=C(NCCc1ccccc1)C(=O)c1c(-c2ccccc2)cc2ccccn12	20.6µM*	-7.8%	4.8	2.0	-3.2%	i
CN(C)CC1CCC/C(=C\c2ccc(OC(=O)c3ccc(Cl)cc3)cc2)C1=O (centres undefined)	20.6µM*	u	-24.8	-9.6	u	u
O=[N+]([O-])c1ccc2nc(SCc3ccccc3Cl)sc2c1	i	19.2%	6.5	-2.1	13µM*	i
CC(C)c1ccc(CN(Cc2ccco2)c2cnc(S(C)(=O)=O)nc2C(=O)Nc2ccc(F)cc2)cc1	i	x	x	8.3	x	i
CCn1c(SCC(=O)N2CCC(C)CC2)nnc1-c1ccco1	i	-5.5%	4.8	4.8	-14.3%	i
Cc1ccc(CNC(=O)c2ccc(Cn3c(=O)c4ccccc4n(CC(=O)Nc4ccc(C)cc4C)c3=O)cc2)cc1	i	x	x	-12.2	x	i
Cc1cc(SCC(=O)N(C)CC(=O)Nc2ccc(F)cc2)nc2ccccc12	5.17µM*	-74.5%	0.0	-8.2	-53.9%	i
Cc1ccc(COc2ccc(-c3nnco3)cc2)cc1	i	-0.8%	5.1	0.3	-3.2%	i
C=COC(=O)NC1CCc2cc(OC)c(OC)c(OC)c2-c2ccc(SC)c(=O)cc21 (centres undefined)	u	u	-9.3	-6.4	17.4%	0.0065µM*
O=C(O)c1cccc(N2C(=O)/C(=C/c3ccc(SCc4ccc(Cl)cc4)o3)SC2=S)c1	i	i[1.84 µM]	-59.2*	-15.4	u	i
O=C(CNS(=O)(=O)c1ccc(Br)s1)N1CCN(c2ncccn2)CC1	20.6µM*	-3.5%	0.5	-7.7	-4.2%	i
Cn1c(=O)c2c(nc(CN3CCN(C(c4ccccc4)c4ccccc4)CC3)n2CC(N)=O)n(C)c1=O	i	-4.3%	-50.2*	0.3	-5.4%	i

Compound activity (PubChem)
